Source: the OligoGym collection

Each sequence was assayed against RNF122 (assay: pooled miR-30 sensor sort-seq; sequence = guide strand). Conditions: shRNA.
Also: reference of the scale not given here.

Row | Sequence | sensor-assay potency score (higher = more potent)
1 | TATCCGTATCGCTCACTCTGTG | -0.565
2 | TTGCTGATAAAATAGCAGCAGA | -0.908
3 | ATCCGTATCGCTCACTCTGTGC | -0.963
4 | ATATCCGTATCGCTCACTCTGT | -0.868

These sequences were tested against RNF125 in the same assay as above. Conditions: shRNA.

Row | Sequence | sensor-assay potency score (higher = more potent)
5 | ATACTTATCTATGTACTTCTGA | 0.546
6 | TTATCTATGTACTTCTGACAAG | -1.25
7 | TGTACTTCTGACAAGTCCGAAT | -0.85
8 | TTCTTGTAGTGGTCCATACTTA | -0.891
9 | TATCTATGTACTTCTGACAAGT | -0.831
10 | ATGTACTTCTGACAAGTCCGAA | -1.03
11 | TAGTGGTCCATACTTATCTATG | -1.8
12 | TACTTATCTATGTACTTCTGAC | -0.698
13 | TTGTTCTTTAGACTGGTAGCAA | -0.126
14 | TTGTTGTTCTTTAGACTGGTAG | -0.623
15 | TTATACTCTGATTTCATTCTTT | 0.204
16 | TAGACTGGTAGCAATACAGGAA | -0.258

These sequences were tested against RNF14 in the same assay as above. Conditions: shRNA.

Row | Sequence | sensor-assay potency score (higher = more potent)
17 | TTTCTGAGAACCAATCTTGAGC | -0.733
18 | TCTAAATTCATCTCCATCGTAA | 0.0572
19 | TTACTTTGTGTACTTGACGGAA | -0.835
20 | TCATCTTGTTACATCCGTCTAA | 0.00357
21 | TATCGTCGTCAACATCCACAGC | -0.981
22 | AATATCGTCGTCAACATCCACA | -1.06
23 | TTTGAGTTCTTCTCTAGCCACT | -1.03
24 | TATCTTGAAATTCTGTGGCAAA | -1.02
25 | ATGTCATCTTGTTACATCCGTC | -0.926
26 | TAAAACATGGTGAACCAGGGTC | 0.147
27 | TTTATTAGCCTCATCCGCTTGC | 0.884
28 | TTCTTCTCTAGCCACTCCTTAC | -0.95

The sequences below were run against RNF157 in the same assay as above. Conditions: shRNA.

Row | Sequence | sensor-assay potency score (higher = more potent)
29 | TTGAGTCCCTGACTGCTGCTGT | 0.522
30 | TTCAATTCCATAGATCTCCTGA | 0.823
31 | TTCCTCAGCACATTTGACGAGC | -0.263
32 | TAAGGAAACACAACTGGTCTGT | 0.685
33 | TTGTACTGCACAGTCTCCGACT | -0.593
34 | TTCCTCTTCATGCAGCACGGAA | -1.64
35 | TACCATTCTGGAACTCTTCCGT | 0.188
36 | TTGTCTTTGGGAATGTAGCTGG | 0.177
37 | TTTCGGATATTGACCAGGCTTC | -1.09
38 | TTGAGTCAAACTTCTCTCCTCC | 0.532
39 | TTGAGTTTGAGTCCCTGACTGC | -0.461
40 | TACTTGTTTCTGTTTGAGGGGC | 0.142
